Screening data: PubChem BioAssay, National Center for Advancing Translational Sciences (NCATS)
Most compounds without a hit are left out; they make up all but 0.9% or so of the library.
APE1 inh-1 = blocks human APE1 abasic DNA cleavage; Potency, µM (doses to about 65.8 µM), without a hit: at the top dose activity change, negative = inhibition, usual class: inhibitors; P27695; recombinant APE1, TAMRA/BHQ-2 abasic DNA cleavage fluorescence; actives 0.35% (n = 350,000);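 note: plate controls were vehicle for no effect and reference inhibitor for full effect; nearly all actives have a fitted effect of over 55% in size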
Target sequence (P27695 whole entry, looked up): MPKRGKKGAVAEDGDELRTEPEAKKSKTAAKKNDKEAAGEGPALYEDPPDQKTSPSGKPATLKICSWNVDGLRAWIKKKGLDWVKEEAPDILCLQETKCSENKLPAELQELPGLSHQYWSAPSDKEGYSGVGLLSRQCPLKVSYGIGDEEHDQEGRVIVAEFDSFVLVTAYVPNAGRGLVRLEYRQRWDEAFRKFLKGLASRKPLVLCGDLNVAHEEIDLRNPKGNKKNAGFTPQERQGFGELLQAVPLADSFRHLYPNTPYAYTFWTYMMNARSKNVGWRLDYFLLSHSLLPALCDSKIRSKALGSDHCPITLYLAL
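Incision of a quenched TAMRA/BHQ-2 THF abasic-site duplex (50 nM) by 0.75 nM APE1, after 15 min compound preincubation, measured as fluorescence increase over three 60 s reads. Values normalized to buffer, DMSO and NSC13755 control wells.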
RECQ1 helicase = inhibitors of human RECQ1 DNA helicase. RECQ1 DNA unwinding, red fluorescence kinetic read. Potency, µM (doses to about 57.3 µM), for inactives: at the highest dose activity, negative = inhibition, usual class: inhibitors. actives 0.54% (n = 240,000);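 note: plate controls were vehicle for no effect and no enzyme for full effect; nearly all actives have a fitted effect of over 30% in size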
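50 nM RECQ1T1 preincubated 15 min with compound in Tris pH 8.0 buffer with MgCl2, DTT, Tween-20 and 2.5 ug/ml poly(dI-dC); started with 200 nM TAMRA/BHQ-2 forked duplex and 2 mM ATP. Unwinding read as fluorescence (525/598 nm), two reads 2 h apart.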
RGS12 GoLoco inh = inhibitors of human Gai1-RGS12 GoLoco interaction (red fluorophore); Gai1:RGS12 GoLoco peptide FP, rhodamine, 10 min; Potency, µM (top dose mostly 61.6 µM), without a hit: top-dose activity, negative = inhibition, actives largely listed as inhibitors; P63096; actives 0.44% (n = 230,000); active = well fitted inhibition curve with a large enough effect, not every such curve was filed as active; inactive = no such curve, though single readings can be large or run the other way; note: nearly all actives have a fitted effect of over 30% in size
TR SRC2 fluor cs = Texas Red fluorescence interference in TRb-SRC2 counter-screen; TRb/SRC2 Texas Red total fluorescence interference; AID 1479; Potency, µM (highest dose often 106 µM), for the others: at the top dose fluorescence change, negative = quenching; actives 0.29% (n = 280,000); active = well fitted curve in either direction with a large enough effect; inconclusive = small, poorly fitted or top-dose-only effect
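Human TRβ ligand-binding domain (0.6 uM) and Texas Red SRC2 peptide (20 nM) in Tris buffer with 1 uM T3 and 5% DMSO were incubated with pinned compound for 5 hr at ambient temperature. Total fluorescence was computed as S + 2P (555/632 nm).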
BLM helicase inh = inhibitors of human Bloom syndrome helicase BLM. recombinant BLM DNA unwinding, fluorescence dequenching. actives 0.2% (n = 350,000). Potency, µM (series often up to 56.1 µM), for the others: at the top dose activity change, negative = inhibition, actives largely listed as inhibitors. AID 2528;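 note: plate controls were vehicle for no effect and no enzyme for full effect; nearly all actives have a fitted effect of over 35% in size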
TRb-SRC2 inh = inhibitors of human thyroid hormone receptor beta-SRC2 interaction; TRbeta-SRC2 peptide binding, fluorescence polarization; receptor liganded with 1 µM T3; Potency, µM (doses to about 106 µM), inactives show at the highest dose activity change, negative = inhibition, hits mostly inhibitors; actives 0.065% (n = 280,000);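 note: plate controls were bound peptide for no effect and peptide without receptor for full effect; nearly all actives have a fitted effect of over 50% in size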
Target sequence (P10828 whole entry, looked up): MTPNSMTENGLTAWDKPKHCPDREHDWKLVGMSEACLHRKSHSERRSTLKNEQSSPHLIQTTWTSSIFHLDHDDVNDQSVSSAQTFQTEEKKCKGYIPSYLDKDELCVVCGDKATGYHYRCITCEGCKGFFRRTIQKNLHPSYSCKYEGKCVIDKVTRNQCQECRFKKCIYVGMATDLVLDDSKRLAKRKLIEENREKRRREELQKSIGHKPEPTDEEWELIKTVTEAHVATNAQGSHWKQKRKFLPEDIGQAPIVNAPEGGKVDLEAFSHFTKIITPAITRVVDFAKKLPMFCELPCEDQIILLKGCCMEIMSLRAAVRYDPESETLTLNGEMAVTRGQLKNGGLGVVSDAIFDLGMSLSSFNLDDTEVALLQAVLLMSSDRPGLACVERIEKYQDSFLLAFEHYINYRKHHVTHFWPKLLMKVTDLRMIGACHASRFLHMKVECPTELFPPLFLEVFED
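Quantitative HTS by FP: 0.6 uM TRb LBD, 20 nM labeled SRC2 20-mer, 1 uM T3, 5% DMSO; 5 hr ambient incubation; % activity per concentration and potencies from concentration series.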
DNA dye displace = displaces fluorescent dye from DNA, flagging APE1 artifacts; DNA fluorescent dye displacement counterscreen, fluorescence; shares compounds with APE1 inh-1; actives 7% (n = 480); Potency, µM (top dose mostly 28.5 µM), without a hit: at the top dose activity change, negative = inhibition, usual class: inhibitors;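 note: loss of thiazole orange fluorescence as the dye is displaced from duplex DNA; 0% = ThO with dsDNA and no compound and -100% = ThO without dsDNA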
EndoIV counter = counter-screen for APE1 inhibitors: inhibitors of E. coli endonuclease IV | AID 2565 | actives 4% (n = 560) | Potency, µM (highest dose often 27.1 µM), for the others: top-dose activity change, negative = inhibition, most hits filed as inhibitors | E. coli Endo IV, fluorogenic AP-site DNA cleavage | shares compounds with APE1 inh-1;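 note: plate controls were uninhibited enzyme wells for no effect and no enzyme buffer wells for full effect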
APE1 inh-2 = confirmation of inhibitors of human APE1 endonuclease. shares compounds with APE1 inh-1. purified APE1, fluorogenic abasic-site DNA cleavage. Potency, µM (highest dose often 57.1 µM), for the others: at the highest dose activity change, negative = inhibition, most hits filed as inhibitors. actives 44% (n = 750); note: nearly all actives have a fitted effect of over 30% in size
APE1 FP inh = compounds that displace a DNA probe from human APE1; actives 7% (n = 480); APE1 binding to TAMRA-labelled double-stranded DNA, fluorescence polarization displacement; Potency, µM (doses to about 28.5 µM), for inactives: top-dose activity, negative = inhibition, actives largely listed as inhibitors; shares compounds with APE1 inh-1; AID 2573
* hit, by the source's call; i = inactive; u = inconclusive; x = not tested or not shown; [ ] = dose if it differs, or a comment. Unless noted, calls come from the whole dose curve; as a rule, active = well fitted curve in the direction sought with a large enough effect; inconclusive = small, poorly fitted or top-dose-only effect, or another doubt; inactive = no such curve, though single readings can be large; an effect the other way counts as inactive or inconclusive. Unless noted, % is set by controls: 0 for no effect and ±100 for the full control effect; potency is the fitted concentration of half-maximal effect.

SMILES	APE1 inh-1	RECQ1 helicase	RGS12 GoLoco inh	TR SRC2 fluor cs	BLM helicase inh	TRb-SRC2 inh	DNA dye displace	EndoIV counter	APE1 inh-2	APE1 FP inh
N#Cc1cccc(-c2noc(-c3ccccc3F)n2)c1	3%	x	x	x	x	x	x	x	x	x
Clc1ccc(-c2nnc3sc(-c4ccc(Br)o4)nn23)cc1	1%	-5%	16%	1%	-3%	0%	x	x	x	x
CCCCC[C@H](O)/C=C/[C@@H]1[C@@H](C/C=C\CCCC(=O)OC)[C@@H](O)C[C@H]1O	7%	-1%	5%	2%	-19%	2%	x	x	-14%	x
CN[C@@H]1[C@@H](O)[C@@H](O[C@@H]2[C@@H](O)[C@H](OC3OC(CN)=CCC3N)[C@@H](N)C[C@H]2N)OC[C@]1(C)O (stereo partly specified)	1%[21 µM]	x	x	x	x	x	x	x	x	x
N#Cc1nc(NCCCCO)nc(Nc2ccccc2)n1	-12%	0%	x	x	-3%	x	x	x	x	x
CN1C2CCC1CC(OC(=O)c1c[nH]c3ccccc13)C2 (stereo unspecified)	19%	u	20%	-2%	-9%	-2%	x	-12%[57.1 µM]	-22%	x
CC(=O)NNC(=O)N1Cc2ccccc2Oc2ccc(Cl)cc21	2%	-7%	4%	-2%	-1%	2%	x	-9%[57.1 µM]	-38%	x
COc1ccc(C(=O)C2CCCN(C(=O)CCc3ccccn3)C2)c(C)c1 (stereo unspecified)	1%	i	-8%	0%	-5%	1%	x	x	x	x
O=[N+]([O-])c1cc(/C=N\Nc2nccs2)ccc1O	7.1µM*	11µM*	5%	25µM*[quencher]	28µM*	u	10µM*	16%	1.6µM*	8.9µM*
O=C(OC1Cc2c(O)cc(O)cc2OC1c1cc(O)c(O)c(O)c1-c1c(C2Oc3cc(O)cc(O)c3CC2OC(=O)c2cc(O)c(O)c(O)c2)cc(O)c(O)c1O)c1cc(O)c(O)c(O)c1 (stereo unspecified)	0.13µM*	4.5µM*	25%	-28%	7.9µM*	6%	x	28µM*	0.32µM*	x
CN(C)c1ccc(O)c2c1C[C@@H]1C[C@H]3C(N(C)C)C(=O)C(C(N)=O)=C(O)[C@@]3(O)C(=O)C1=C2O (stereo partly specified)	x	u	-2%	-4%	-12%	1%	-2%[57.1 µM]	10%[57.1 µM]	-11%	u
N#C/C(=C/c1ccc(-c2cc(C(=O)O)cc(C(=O)O)c2)o1)c1nc2ccccc2s1	u	u	102%	4%	55%	-9%	u	u	14µM*	-8%
O=C(COC(=O)Cc1cccc(C(F)(F)F)c1)NC(=O)NC1CCCC1	-10%	x	x	x	x	x	x	x	x	x
O=C(O)c1cccc(-n2cccc2/C=C2\NC(=O)N(Cc3ccc(F)cc3)C2=O)c1	10µM*	-28%	13%	-2%	-9%	9%	-6%	-4%	10µM*	u
CCOC(=O)CNS(=O)(=O)c1cc(-c2nn(C)c(=O)c3ccccc23)ccc1C	35µM*	-3%	4%	-2%	1%	0%	-7%	9%	10µM*	-14%
Cc1ccccc1-c1nnn(CC(=O)Nc2sc3c(c2C#N)CCC(C(C)(C)C)C3)n1 (stereo unspecified)	x	x	x	-4%	-12%	2%	x	x	x	x
COc1ccc(-c2nc(-c3ccccc3)c(NC(C)C)o2)cc1	1%	-5%	3%	-2%	1%	5%	x	x	x	x
CCN(CC)S(=O)(=O)c1ccc(-c2nnc(SCC(=O)Nc3nc(C)cs3)o2)cc1	2%	-11%	11%	0%	-1%	-8%	x	x	x	x
O=C(Nc1ccc(-c2ccc3nncn3n2)cc1)c1ccc(Br)o1	-2%	-25%	12%	-1%	-11%	-3%	x	x	-41%	x
O=C(O)Cn1nc(N2CCN(c3ccccc3)CC2)ccc1=O	x	x	x	0%	0%	2%	x	x	x	x
CCN(c1ccccc1)S(=O)(=O)c1cc(C(=O)OC(C)C(=O)Nc2ccc3c(c2)OCCO3)ccc1C (stereo unspecified)	11µM*	-12%	16%	-2%	-14%	6%	18%	-7%	14µM*	u
CC(C)(C)c1ccc(S(=O)(=O)c2cnc(SCC(=O)Nc3ccc(F)c(Cl)c3)[nH]c2=O)cc1	x	x	x	5%	-16%	1%	x	x	x	x
COc1ccc(/C(C)=N/Nc2ccccc2Cl)c(O)c1	u	-10%	-11%	-1%	-5%	2%	x	x	u	x
Cc1cc[n+](-c2[nH]c(=O)sc2/C=N/N=C(\[O-])c2ccncc2)cc1C	-38%	x	x	x	-10%	x	x	x	x	x
C=Cc1ccc(CN2C(=O)N(c3ccc(C)c(C)c3)S(=O)(=O)c3ccccc32)cc1	x	x	x	-4%	-6%	-3%	x	x	x	x
SMILES	APE1 inh-1	RECQ1 helicase	RGS12 GoLoco inh	TR SRC2 fluor cs	BLM helicase inh	TRb-SRC2 inh	DNA dye displace	EndoIV counter	APE1 inh-2	APE1 FP inh
COc1ccc2c(c1)c(=O)oc1cc(OCC(=O)N3CCC(C)CC3)ccc12	16µM*	40µM*	20%	-11%	-28%	-17%	-9%	0%	5µM*	u
COc1ccc(-c2coc3cc(O)ccc3c2=O)cc1O	u	-31%	-3%	0%	-5%	0%	-7%	6%	-10%[24.4 µM]	-6%
CC(C1CCCC(=O)C1)[N+](=O)[O-] (stereo unspecified)	0%	-2%	4%	-1%	-2%	18%	x	x	x	x
Cc1cc[n+](-c2[nH]c(=O)sc2/C=N/N=C(\[O-])c2ccccc2)cc1	14%	-3%	12%	-11%	-1%	6%	x	x	40µM*	x
CCOC(=O)c1ccc2c(c1)N(C)C(=O)c1ccccc1S2	-3%	x	x	x	-5%	x	x	x	x	x
Cc1cc(/C=C(/C#N)c2nc3ccccc3[nH]2)c(C)n1-c1cc(C(=O)O)cc(C(=O)O)c1	u	2%	12%	-9%	-5%	0%	31%	4%	u	u
Brc1ccc([C@H]2CN3CCSC3=N2)cc1	-5%	-3%	-13%	0%	x	3%	x	-6%[57.1 µM]	-28%	x
